According to PubChem BioAssay (NCATS):
Results filed as inconclusive are left out. Active and inactive are the calls of the source. Calls come from the whole dose curve; as a rule, active = well fitted curve in the direction sought with a large enough effect; inconclusive = small, poorly fitted or top-dose-only effect, or another doubt; inactive = no such curve, though single readings can be large; an effect the other way counts as inactive or inconclusive.

How the values were obtained:
[1] = Quantitative High-Throughput drug screen in 47 multiple myeloma cell lines against the NCATS MIPE library collection: U266_ATCC cell viability assay (AID 1919864); note: nearly all actives have a fitted effect of over 35% in size; note: potency is the fitted concentration of half-maximal effect
Summary of the method: (§1)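 MIPE 4.0 approved/investigational drugs; 500 cells/well; 48 h 37 °C humidified 5% CO2; CTG luminescence readout; DMSO = 100%, media = 0% viability.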

[2] = Quantitative High-Throughput drug screen in 47 multiple myeloma cell lines against the NCATS MIPE library collection: XG6_PLB cell viability assay (AID 1919865); note: nearly all actives have a fitted effect of over 40% in size; note: potency is the fitted concentration of half-maximal effect
Summary of the method: as §1

[3] = Quantitative High-Throughput drug screen in 47 multiple myeloma cell lines against the NCATS MIPE library collection: XG1_PLB cell viability assay (AID 1919866); note: nearly all actives have a fitted effect of over 35% in size; note: potency is the fitted concentration of half-maximal effect
Summary of the method: as §1

[4] = Quantitative High-Throughput drug screen in 47 multiple myeloma cell lines against the NCATS MIPE library collection: VP6_DJ cell viability assay (AID 1919867); note: nearly all actives have a fitted effect of over 40% in size; note: potency is the fitted concentration of half-maximal effect
Summary of the method: as §1

[5] = Quantitative High-Throughput drug screen in 47 multiple myeloma cell lines against the NCATS MIPE library collection: PE2_PLB cell viability assay (AID 1919869); note: nearly all actives have a fitted effect of over 35% in size; note: potency is the fitted concentration of half-maximal effect
Summary of the method: as §1

[6] = Quantitative High-Throughput drug screen in 47 multiple myeloma cell lines against the NCATS MIPE library collection: PCM6_Riken cell viability assay (AID 1919870); note: nearly all actives have a fitted effect of over 30% in size; note: potency is the fitted concentration of half-maximal effect
Summary of the method: as §1

[7] = Quantitative High-Throughput drug screen in 47 multiple myeloma cell lines against the NCATS MIPE library collection: OPM2_DSMZ cell viability assay (AID 1919872); note: nearly all actives have a fitted effect of over 30% in size; note: potency is the fitted concentration of half-maximal effect
Summary of the method: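 CellTiter-Glo luminescence (ATP) after 48 h compound exposure, 37C/5% CO2; 500 cells/well; MIPE 4.0 approved/investigational drugs pinned in; DMSO = 100%, media only = 0% viability.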

[8] = Quantitative High-Throughput drug screen in 47 multiple myeloma cell lines against the NCATS MIPE library collection: KMS11_JCRBsus cell viability assay (AID 1919873); note: nearly all actives have a fitted effect of over 50% in size; note: potency is the fitted concentration of half-maximal effect
Summary of the method: as §1

[9] = Quantitative High-Throughput drug screen in 47 multiple myeloma cell lines against the NCATS MIPE library collection: KMS28BM_JCRB cell viability assay (AID 1919874); note: nearly all actives have a fitted effect of over 35% in size; note: potency is the fitted concentration of half-maximal effect
Summary of the method: as §1

[10] = Quantitative High-Throughput drug screen in 47 multiple myeloma cell lines against the NCATS MIPE library collection: UTMC2_PLB cell viability assay (AID 1919868); note: nearly all actives have a fitted effect of over 55% in size; note: potency is the fitted concentration of half-maximal effect
Summary of the method: as §1

[11] = Quantitative High-Throughput drug screen in 47 multiple myeloma cell lines against the NCATS MIPE library collection: RPMI8226_ATCC cell viability assay (AID 1919871); note: nearly all actives have a fitted effect of over 30% in size; note: potency is the fitted concentration of half-maximal effect
Summary of the method: as §1

[12] = molecular target: Cytochrome P450 3A4 (Homo sapiens) (UniProt P08684); assay: qHTS for inhibitors of CYP3A4 against the NCATS DSHEA and TCM libraries (AID 1919971);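 note: % is set by controls: 0 for no effect and ±100 for the full control effect; inhibition lowers luminescence from luciferin made by CYP3A4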
Summary of the method: (§2)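 Read-out is luminescence after P450-Glo detection (30 min, RT). Before that: 15 min compound–enzyme preincubation, then 30-45 min reaction with 1x NADPH regeneration solution, substrate concentration isoform-specific.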

[13] = molecular target: Cytochrome P450 2D6 (Homo sapiens) (UniProt P10635); assay: qHTS for inhibitors of CYP2D6 against the NCATS DSHEA and TCM libraries (AID 1919972); note: % is set by controls: 0 for no effect and ±100 for the full control effect
Summary of the method: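 Luminescent P450-Glo read-out of CYP2D6 turnover of a luciferin substrate after NADPH-driven reaction of 30-45 min at room temperature. Compounds were first preincubated 15 min with enzyme at titrated concentrations; quinidine was the intraplate control.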

[14] = molecular target: Cytochrome P450 2C9 (Homo sapiens) (UniProt P11712); assay: qHTS for inhibitors of CYP2C9 against the NCATS DSHEA and TCM libraries (AID 1919973);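 note: luminogenic pro-luciferin CYP2C9 substrate turned into luciferin with NADPH regeneration; series mostly up to about 34 µM; % is set by controls: 0 for no effect and ±100 for the full control effect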
Summary of the method: as §2

[15] = molecular target: Cytochrome P450 2C19 (Homo sapiens) (UniProt P33261); assay: qHTS for inhibitors of CYP2C19 against the NCATS DSHEA and TCM libraries (AID 1919974);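 note: luminescence from luciferin released by CYP2C19 oxidation of a pro-luciferin substrate; % is set by controls: 0 for no effect and ±100 for the full control effect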
Summary of the method: as §2

[16] = KB-3-1 P-gp reporter qHTS against the NCATS DSHEA and TCM libraries (AID 1919975); note: 0% is about no effect
Summary of the method: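 KB-3-1 parental line, 1536-well qHTS: cells seeded, ~4 h attachment, pintool compound addition, ~72 h at 37C, then CellTiter-Glo, 30 min RT, luminescence. Concentration-response format.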

[17] = molecular target: Cytochrome P450 1A2 (Homo sapiens) (UniProt P05177); assay: qHTS for inhibitors of CYPIA2 against the NCATS DSHEA and TCM libraries (AID 1919976);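 note: light from luciferin formed by CYP1A2 from a pro-luciferin substrate; series mostly up to about 37 µM; % is set by controls: 0 for no effect and ±100 for the full control effect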
Summary of the method: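 CYP1A2 + luciferin substrate, 100 mM KPO4-type buffer; cmpd 15 min RT; 1x NADPH regen, 30-45 min RT dark; detection reagent 30 min RT; luminescence. Minus-enzyme wells as background; furafylline intraplate control.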

[18] = qHTS Counterscreen for compound interference against the NCATS DSHEA and TCM libraries (AID 1919978); conditions: firefly luciferase detection reagent interference, luminescence;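 note: compounds preincubated with 1 µM D-luciferin or buffer before detection reagent; % of control where 0% means no effect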
Summary of the method: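 Compounds, titrated from 19.5 nM to 39.8 uM final, were pinned onto 1 uM D-luciferin or plain 100 mM potassium phosphate. After 15 min at room temperature, luciferin detection reagent was added for 30 min before the luminescence read.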

[19] = Dual reporter qHTS for agonist of Pregnane X Receptor (hPXR) against the NCATS DSHEA and TCM libraries: Fluorescence readout (AID 1920058); note: 0% is about no effect
Summary of the method: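 HepG2 hPXR-Luc, 2000 cells/well, 5 h attach; cpds ~24 h, 37 °C/5% CO2; CellTiter-Fluor 1 h; fluor. Ex/Em 405/540 nm = viability.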

[20] = Quantitative High-Throughput drug screen in 47 multiple myeloma cell lines against the NCATS MIPE library collection: SKMM1_PLB cell viability assay (AID 1919863); conditions: SKMM1 myeloma viability, CellTiter-Glo ATP, 48 h; viability: stronger effect = lower value; note: nearly all actives have a fitted effect of over 35% in size; note: potency is the fitted concentration of half-maximal effect; for viability: series mostly up to about 46 µM
Summary of the method: as §1

Chain of Cytochrome P450 1A2 (Homo sapiens) (P05177 whole entry, looked up): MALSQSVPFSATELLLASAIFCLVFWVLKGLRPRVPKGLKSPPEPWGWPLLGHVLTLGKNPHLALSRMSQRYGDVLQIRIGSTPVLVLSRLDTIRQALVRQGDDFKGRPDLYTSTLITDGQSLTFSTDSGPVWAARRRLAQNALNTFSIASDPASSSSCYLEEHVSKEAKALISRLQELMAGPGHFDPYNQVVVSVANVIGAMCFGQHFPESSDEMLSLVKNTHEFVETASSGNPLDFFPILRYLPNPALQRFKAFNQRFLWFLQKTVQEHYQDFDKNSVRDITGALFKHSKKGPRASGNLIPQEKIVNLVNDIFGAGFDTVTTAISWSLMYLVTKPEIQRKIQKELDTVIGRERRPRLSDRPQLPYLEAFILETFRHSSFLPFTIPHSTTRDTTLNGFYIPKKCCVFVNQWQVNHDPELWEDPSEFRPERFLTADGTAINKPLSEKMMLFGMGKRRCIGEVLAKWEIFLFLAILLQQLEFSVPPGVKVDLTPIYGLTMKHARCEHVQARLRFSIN
Chain of Cytochrome P450 2C9 (Homo sapiens) (P11712 whole entry, looked up): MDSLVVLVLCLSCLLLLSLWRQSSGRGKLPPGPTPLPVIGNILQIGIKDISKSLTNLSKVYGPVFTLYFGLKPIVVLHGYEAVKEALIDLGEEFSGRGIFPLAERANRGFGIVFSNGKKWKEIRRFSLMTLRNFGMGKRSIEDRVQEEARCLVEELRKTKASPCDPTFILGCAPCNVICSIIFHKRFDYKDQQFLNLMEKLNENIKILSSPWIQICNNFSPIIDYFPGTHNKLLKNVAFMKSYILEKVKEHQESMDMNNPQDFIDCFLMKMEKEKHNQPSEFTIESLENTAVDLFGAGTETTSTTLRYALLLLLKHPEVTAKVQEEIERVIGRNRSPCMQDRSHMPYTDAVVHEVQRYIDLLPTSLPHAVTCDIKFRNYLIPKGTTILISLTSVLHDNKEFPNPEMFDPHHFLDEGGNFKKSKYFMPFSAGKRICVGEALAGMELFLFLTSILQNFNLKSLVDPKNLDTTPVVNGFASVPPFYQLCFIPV
Chain of Cytochrome P450 2C19 (Homo sapiens) (P33261 whole entry, looked up): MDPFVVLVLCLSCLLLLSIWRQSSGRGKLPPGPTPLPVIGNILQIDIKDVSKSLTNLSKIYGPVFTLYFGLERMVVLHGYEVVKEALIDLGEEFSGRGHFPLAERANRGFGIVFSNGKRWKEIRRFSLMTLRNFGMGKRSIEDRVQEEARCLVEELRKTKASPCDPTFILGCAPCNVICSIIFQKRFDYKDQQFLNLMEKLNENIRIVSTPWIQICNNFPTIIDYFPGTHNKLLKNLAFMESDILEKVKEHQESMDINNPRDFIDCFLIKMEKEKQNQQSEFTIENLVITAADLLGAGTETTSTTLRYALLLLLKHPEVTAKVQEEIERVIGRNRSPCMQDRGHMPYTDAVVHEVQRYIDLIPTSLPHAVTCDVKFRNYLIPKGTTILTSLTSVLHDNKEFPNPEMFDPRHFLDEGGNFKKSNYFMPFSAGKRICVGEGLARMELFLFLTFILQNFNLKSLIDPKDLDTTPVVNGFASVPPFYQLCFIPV
Chain of Cytochrome P450 3A4 (Homo sapiens) (P08684 whole entry, looked up, canonical isoform): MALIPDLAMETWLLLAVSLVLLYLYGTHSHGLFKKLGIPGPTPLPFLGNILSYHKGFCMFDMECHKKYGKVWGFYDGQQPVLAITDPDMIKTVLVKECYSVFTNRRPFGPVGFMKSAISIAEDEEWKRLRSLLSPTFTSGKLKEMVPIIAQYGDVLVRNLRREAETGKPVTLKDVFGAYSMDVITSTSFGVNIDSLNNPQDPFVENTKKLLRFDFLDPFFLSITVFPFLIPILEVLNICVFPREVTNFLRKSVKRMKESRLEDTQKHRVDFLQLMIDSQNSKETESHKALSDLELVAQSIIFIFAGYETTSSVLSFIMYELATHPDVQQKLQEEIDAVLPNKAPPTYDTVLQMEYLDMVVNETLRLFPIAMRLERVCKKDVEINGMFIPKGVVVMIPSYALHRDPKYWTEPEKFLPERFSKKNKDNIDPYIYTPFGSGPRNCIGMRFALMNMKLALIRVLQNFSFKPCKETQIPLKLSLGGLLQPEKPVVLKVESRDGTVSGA
Chain of Cytochrome P450 2D6 (Homo sapiens) (P10635 whole entry, looked up): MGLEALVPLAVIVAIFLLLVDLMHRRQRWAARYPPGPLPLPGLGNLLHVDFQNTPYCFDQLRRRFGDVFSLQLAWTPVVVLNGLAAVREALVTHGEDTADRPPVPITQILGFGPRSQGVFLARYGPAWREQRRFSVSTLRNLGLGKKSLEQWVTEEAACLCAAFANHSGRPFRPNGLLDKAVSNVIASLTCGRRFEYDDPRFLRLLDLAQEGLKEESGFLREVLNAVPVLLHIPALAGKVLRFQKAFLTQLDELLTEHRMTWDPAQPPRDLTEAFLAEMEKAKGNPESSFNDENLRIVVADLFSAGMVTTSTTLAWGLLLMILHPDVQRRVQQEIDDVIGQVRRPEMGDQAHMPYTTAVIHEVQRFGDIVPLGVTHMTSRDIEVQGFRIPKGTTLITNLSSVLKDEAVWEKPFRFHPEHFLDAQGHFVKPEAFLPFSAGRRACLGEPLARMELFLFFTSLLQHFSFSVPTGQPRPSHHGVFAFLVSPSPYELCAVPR

CCC1(c2ccccc2)C(=O)NCNC1=O
inactive: Potency [7] | Potency [8] | Potency [9]
active: Potency [1] 2.96 µM | Potency [2] 2.09 µM | Potency [3] 2.96 µM | Potency [4] 4.69 µM | Potency [5] 2.96 µM | Potency [6] 3.72 µM

Cn1c(=O)c2c(ncn2C)n(C)c1=O
inactive: Potency [1] | Potency [2] | Potency [3] | Potency [4] | Potency [10] | Potency [5] | Potency [6] | Potency [11] | Potency [8] | Potency [9] | outcome [12] | outcome [13] | outcome [14] | outcome [15] | outcome [16] | outcome [17] | max response [18] 2.12% | outcome [19]

O=C(CCCN1CCC(O)(c2ccc(Cl)cc2)CC1)c1ccc(F)cc1
active: Potency [8] 23.5 µM
inactive: viability [20] 92.3%

CC(C)(Oc1ccc(C2CC2(Cl)Cl)cc1)C(=O)O (centres undefined)
inactive: viability [20] 131% | Potency [1] | Potency [3] | Potency [10] | Potency [5] | Potency [11] | Potency [7] | Potency [8] | Potency [9]

CC(C)C(=O)Nc1ccc([N+](=O)[O-])c(C(F)(F)F)c1
inactive: Potency [11] | Potency [9]
active: Potency [1] 4.69 µM | Potency [2] 1.05 µM | Potency [3] 1.87 µM | Potency [4] 3.32 µM | Potency [5] 3.32 µM | Potency [6] 3.32 µM

N[C@@H](Cc1c[nH]c2ccc(O)cc12)C(=O)O
active: Potency [4] 16.6 µM | Potency [11] 1.05 µM
inactive: viability [20] 109% | Potency [3] | Potency [8] | Potency [9]

CC(C)(C)C(=O)Oc1ccc(S(=O)(=O)Nc2ccccc2C(=O)NCC(=O)O)cc1
inactive: viability [20] 142% | Potency [11] | Potency [7] | Potency [8] | Potency [9]

CC1(CN2CCC(n3c(=O)[nH]c4ccccc43)CC2)OCc2ccccc2-n2cccc21 (centres undefined)
active: Potency [1] 5.9 µM | Potency [2] 4.18 µM | Potency [3] 4.18 µM | Potency [5] 13.2 µM

CN1CCC(=C2c3ccccc3C=Cc3ccccc32)CC1
active: Potency [1] 16.6 µM | Potency [2] 8.33 µM | Potency [3] 13.2 µM | Potency [4] 16.6 µM | Potency [10] 13.2 µM | Potency [5] 23.5 µM | Potency [6] 18.7 µM
inactive: Potency [7]

CN(C)C(=N)N=C(N)N
inactive: viability [20] 138% | Potency [1] | Potency [4] | Potency [5] | Potency [11] | Potency [8] | Potency [9]

NC(CO)C(=O)NNCc1ccc(O)c(O)c1O (centres undefined)
inactive: Potency [2] | Potency [3] | Potency [6]
active: Potency [20] 11.8 µM | Potency [9] 23.5 µM

NS(=O)(=O)c1cc2c(cc1Cl)NCNS2(=O)=O
active: Potency [3] 7.43 µM
inactive: viability [20] 114% | Potency [11] | Potency [7] | Potency [8]

COC(=O)Nc1nc2ccc(C(=O)c3cccs3)cc2[nH]1
inactive: Potency [9]
active: Potency [20] 0.0017 µM | Potency [10] 0.0209 µM | Potency [5] 0.0235 µM | Potency [11] 0.526 µM

CC(COc1ccccc1)N(CCCl)Cc1ccccc1 (centres undefined)
active: Potency [9] 18.7 µM
inactive: viability [20] 112% | Potency [1] | Potency [11] | Potency [7] | Potency [8]

NC(=O)OCC(COC(N)=O)c1ccccc1
inactive: Potency [2] | Potency [3] | Potency [5] | Potency [11]
active: Potency [1] 10.5 µM

COc1cc2nc(N(C)CCCNC(=O)C3CCCO3)nc(N)c2cc1OC (centres undefined)
inactive: Potency [1] | Potency [2] | Potency [3] | Potency [4] | Potency [5] | Potency [6]

CN1CCN(CCCN2c3ccccc3Sc3ccc(Cl)cc32)CC1
active: Potency [1] 18.7 µM | Potency [2] 14.8 µM | Potency [3] 14.8 µM | Potency [4] 10.5 µM | Potency [10] 23.5 µM | Potency [5] 23.5 µM | Potency [6] 8.33 µM | Potency [8] 14.8 µM | Potency [9] 20.9 µM

Cc1cc(C(C)(C)C)cc(C)c1CC1=NCCN1
inactive: viability [20] 116% | Potency [1] | Potency [3] | Potency [10] | Potency [11] | Potency [7] | Potency [8]

CCc1cccc2c3c([nH]c12)C(CC)(CC(=O)O)OCC3 (centres undefined)
inactive: Potency [1] | Potency [2] | Potency [3] | Potency [10] | Potency [5] | Potency [6] | Potency [11] | Potency [7] | Potency [8] | Potency [9]

Cc1cn([C@H]2C[C@H](N=[N+]=[N-])[C@@H](CO)O2)c(=O)[nH]c1=O
inactive: viability [20] 139% | Potency [11] | Potency [8] | Potency [9]
active: Potency [1] 16.6 µM | Potency [3] 16.6 µM | Potency [5] 20.9 µM | Potency [6] 14.8 µM

O=C(Nc1ccc([N+](=O)[O-])cc1Cl)c1cc(Cl)ccc1O
active: Potency [20] 1.48 µM | Potency [2] 1.32 µM | Potency [3] 0.935 µM | Potency [4] 0.743 µM | Potency [10] 1.05 µM | Potency [5] 0.526 µM | Potency [6] 1.32 µM | Potency [11] 1.05 µM | Potency [7] 1.32 µM | Potency [8] 0.526 µM

O=C(C1CCCCC1)N1CC(=O)N2CCc3ccccc3C2C1 (centres undefined)
active: Potency [2] 20.9 µM | Potency [3] 16.6 µM
inactive: Potency [1] | Potency [4] | Potency [7] | Potency [8] | Potency [9]

Clc1ccc(C(c2ccccc2Cl)C(Cl)Cl)cc1 (centres undefined)
active: Potency [20] 20.9 µM | Potency [1] 20.9 µM | Potency [4] 6.62 µM | Potency [6] 18.7 µM | Potency [11] 23.5 µM | Potency [8] 18.7 µM | Potency [9] 16.6 µM
inactive: Potency [5]

COc1cc2nc(N3CCN(C(=O)C4COc5ccccc5O4)CC3)nc(N)c2cc1OC (centres undefined)
inactive: viability [20] 137%
active: Potency [2] 20.9 µM | Potency [3] 29.6 µM | Potency [5] 18.7 µM | Potency [6] 20.9 µM | Potency [11] 16.6 µM | Potency [8] 18.7 µM | Potency [9] 16.6 µM

CN1CCN(C2=Nc3cc(Cl)ccc3Nc3ccccc32)CC1
inactive: viability [20] 114% | Potency [1] | Potency [5] | Potency [11] | Potency [9]

O=C(c1ccc(OCCN2CCCCC2)cc1)c1c(-c2ccc(O)cc2)sc2cc(O)ccc12
active: Potency [20] 26.4 µM | Potency [2] 20.9 µM | Potency [4] 16.6 µM | Potency [6] 18.7 µM | Potency [11] 14.8 µM | Potency [8] 16.6 µM | Potency [9] 23.5 µM

CN(C)CCOC(c1ccccc1)c1ccccc1
active: Potency [3] 7.43 µM | Potency [4] 6.62 µM | Potency [10] 10.5 µM | Potency [5] 7.43 µM | Potency [6] 8.33 µM | Potency [9] 5.9 µM
inactive: viability [20] 119% | Potency [11] | Potency [7]

Cc1cc(C(C)(C)C)c(O)c(C)c1CC1=NCCN1
inactive: Potency [1] | Potency [2] | Potency [3] | Potency [4] | Potency [5] | Potency [6] | Potency [7] | Potency [8] | Potency [9]

OCCN(CCO)c1nc(N2CCCCC2)c2nc(N(CCO)CCO)nc(N3CCCCC3)c2n1
active: Potency [1] 23.5 µM | Potency [2] 18.7 µM | Potency [3] 23.5 µM | Potency [4] 23.5 µM | Potency [10] 20.9 µM | Potency [8] 16.6 µM | Potency [9] 16.6 µM

CC12CC3CC(C)(C1)CC(N)(C3)C2
active: Potency [2] 20.9 µM | Potency [3] 23.5 µM | Potency [4] 18.7 µM | Potency [6] 20.9 µM | Potency [9] 2.64 µM
inactive: viability [20] 125% | Potency [7]
